Experimental data taken from PubChem BioAssay (NCI).
About 83,000 compounds went through this panel and 20% of them were active in at least one assay; those are over-represented in the sample as a whole.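 Cells were grown in 96-well plates and exposed to the test compound at a single concentration for 48 hours; results are reported as percent growth, with values below 10 considered active.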 Unmarked numbers belong to inactive results. Active and inactive are the calls of the source.

Tests used:
Test in all cases: NCI-60 one-dose screen, 48 h (100 = growth as untreated, 0 = no growth, -100 = all killed)
Conditions in all cases: 10 µM unless noted
[1] = system: NCI-H23 lung
[2] = system: NCI-H226 lung
[3] = system: NCI-H322M lung
[4] = system: HOP-62 NSCLC
[5] = system: NCI-H460 lung
[6] = system: HOP-92 NSCLC
[7] = system: NCI-H522 lung
[8] = system: A549/ATCC NSCLC
[9] = system: 786-0 renal
[10] = system: COLO 205 colon

SMILES	growth [1]	growth [2]	growth [3] [%]	growth [4]	growth [5]	growth [6]	growth [7]	growth [8]	growth [9]	growth [10]
C(=C(\C1=NCCN1)n1cnc2ccccc21)/c1cccc2ccccc12	90.7%	76.4%	88.2	88.6%	101%	8.37% (active)	79.4%	94%	92.5%	–
C=CCn1c(SCC(=O)Nc2cccc(C(=O)/C=C/c3ccc(C)cc3)c2)nc2ccccc2c1=O	81.3%	92.6%	92.1	113%	94.8%	103%	83.8%	82.3%	98.9%	–
CCc1ccc(NC(=O)N[C@@H](Cc2cccc(F)c2)C(=O)N[C@@H]2C(=O)N3CCC[C@H]3C(=O)N3CCCC[C@H]3C(=O)N[C@@H](C)C(=O)N3C[C@H](C)C[C@H]3C(=O)O[C@H]2C)c(F)c1	31.7%	-2.16% (active)	46	43%	15.4%	-0.342% (active)	26.8%	33.3%	37.1%	–
O=C1Nc2ccc(Cl)cc2/C1=C/c1ccc(OCc2ccc(F)cc2)cc1	92.5%	96.4%	95.7	107%	97.7%	85.6%	90.4%	91.1%	98.4%	–
CC1OC(O[C@@H]2[C@H](O)C(CO)OC(O[C@H]3COC(O[C@H]4CC[C@]5(C)[C@H]6CC[C@]78OC[C@@]9(CC[C@](C)(C=O)C[C@H]97)C(=O)C[C@@]8(C)[C@]6(C)CC[C@H]5C4(C)C)[C@@H](O)[C@@H]3O)[C@H]2OC2OC[C@@H](O)[C@@H](O)[C@@H]2O)[C@@H](O)[C@@H](O)[C@H]1O (stereo partly specified)	94.8%	82.7%	93.3	75.2%	98.5%	79.5%	87.1%	90.6%	95.5%	–
COc1ccc(-c2nnc(SCc3ccc(O)c4ncccc34)n2-c2ccccc2)cc1	17.6%	30.1%	19.8	19.9%	2.93% (active)	-4.84% (active)	15.5%	26.4%	25.5%	–
Cc1cc(O)c(=O)cc2c1C[C@H]1CC(C)(C)/C=C/C[C@]3(C)Oc4cc(=O)c(O)cc(C)c4C[C@H]3C[C@H](O)[C@@]1(C)O2	-10.9% (active)	14.7%	16	-12.4% (active)	0.132% (active)	-16.1% (active)	-26.9% (active)	-0.223% (active)	-24.3% (active)	-10.3% (active)
CCN(CC)c1ccc2cc(C(=O)NCCOCCOCCOCCn3cc(CCC(=O)Nc4ccc(C(=O)c5ccc(NC(=O)OC(C)(C)C)cc5)cc4)nn3)c(=O)oc2c1	61.7%	20.3%	74.5	53.5%	78.9%	85.7%	28.4%	73.1%	73.2%	–
C#CCOc1ccc(C(Nc2ccc(Cl)cc2)c2nnnn2C2CCCCC2)cc1 (stereo unspecified)	91.7%	88.4%	93.6	83.4%	83.1%	81.8%	81%	78.8%	92.5%	–
Oc1ccc(CSc2nnc(-c3ccncc3)o2)c2cccnc12	17.7%	22.7%	39.4	12.3%	4.37% (active)	-20.8% (active)	11.6%	15.4%	31.3%	68.4%
C#C[C@]1(O)CC[C@H]2[C@@H]3CC=C4c5sc(C6CCOCC6)nc5CC[C@]4(C)[C@H]3CC[C@@]21C	74.4%	82.5%	84.1	90.5%	79.8%	103%	80.8%	73.2%	62.7%	103%
O=C1Nc2ccc(Cl)cc2/C1=C/c1ccc(OCc2ccc(Br)cc2F)cc1	98.6%	73.5%	99.6	101%	103%	95%	100%	102%	102%	–
O=S(=O)(Nc1ccc(-c2nc(-c3cccc(O)c3)c(-c3ccnc(Br)c3)[nH]2)cc1)c1ccccc1	16.2%	40.1%	41.7	33.1%	19.7%	13.7%	25.5%	51.5%	17.7%	43.3%
